The whole screen tested about 340,000 compounds, of which about 1,000 (0.29%) were called active. Rule as the data show it: inconclusive = inhibition above about 29% without an active follow-up result; inactive = below that. Only a sample is shown. Results with a measured potency or affinity are listed apart.
Target: Genome polyprotein (Dengue virus type 2 (strain 16681-PDK53)) (UniProt P29991)
Assay: Dengue-2 NS5 methyltransferase inhibitors, primary screen, biochemical, confirmation dose response (AID 588689)
Settings: Dengue-2 NS5 methyltransferase capping enzyme assay, at 25 µM, stronger effect = higher value
[1] = measured here: pilot screen replicate inhibition

SMILES | inhibition | inhibition [1] [%]
COc1ccccc1CNC(=O)CN(CCc1ccccc1)S(C)(=O)=O | -7.36% (inactive) | 
COc1ccc(NS(=O)(=O)c2cc(NC(=O)c3sccc3C)ccc2N2CCOCC2)cc1 | 0.57% (inactive) | 
CC(=O)c1ccc(N2CCN(S(=O)(=O)c3c(C(=O)N4CCCCC4)c(C)n(C)c3C)CC2)cc1 | -2.71% (inactive) | 
Fc1cccc(Cl)c1CN1CCN(c2nc3ccccc3s2)CC1 | -4.55% (inactive) | 
COc1ccc(O)c(/C=N/c2nc3ccccc3n2C)c1 | 3.47% (inactive) | 
CCn1c(/C=N/c2nc3ccccc3n2C)nc2ccccc21 | -0.7% (inactive) | 
Cc1csc2c(=O)n3c(nc12)CCCCC3 | -3.21% (inactive) | 
CCN1C(=O)N/C(=C/c2ccc(Sc3ccc(C)cc3)o2)C1=O | -2.74% (inactive) | 
Cc1ccc(Sc2ccc(/C=C3/C(=O)NN(c4ccccc4)C3=O)o2)cc1 | -2.65% (inactive) | 
O=C(COC(=O)/C=C/c1ccco1)NC1CCCCC1 | -4.04% (inactive) | 
CC(=O)Nc1ccc(C(=O)CSc2nnc(-c3ccccc3F)n2CCc2ccccc2)cc1 | -4.64% (inactive) | 
C[C@@H](C[C@@H](O)[C@H](O)C(C)(C)O)[C@@H]1CC[C@]2(C)C3=CC[C@H]4C(C)(C)C(=O)CC[C@]4(C)[C@H]3CC[C@@]12C | -3.21% (inactive) | 
O=C(COC(=O)c1cc(Br)ccc1O)NNC(=O)c1cccs1 | 0% (inactive) | 
Nc1nc(SCc2ccccc2)c2[nH]cnc2n1 | -9.52% (inactive) | 
CNc1ncnc(Sc2nc(N)nc3nc[nH]c23)c1[N+](=O)[O-] | -30.9% (inactive) | 
CC(C)C(NS(=O)(=O)c1cccc(C(F)(F)F)c1)C(=O)N1CCc2ccccc2C1 (configuration not stated) | -4.98% (inactive) | 
CCn1c(SCC(=O)NNC(=O)c2ccc(C)cc2)nnc1C(C)C | 7.12% (inactive) | 
Nc1ccc(N2CCOCC2)c2nonc12 | 45.2% (inactive) | 
Nc1ccc(N2CCCCC2)cc1N1CCCCC1 | 25.7% (inactive) | 
O=C1C2CCCN2C(=S)N1c1ccccc1 (configuration not stated) | -3.27% (inactive) | 
COc1ccccc1-c1cc(N)n[nH]1 | 2.4% (inactive) | 
CC1CC(C)CN(C(=O)/C=C/c2ccc([N+](=O)[O-])s2)C1 (configuration not stated) | -5.44% (inactive) | 
COc1cccc(N2C(=O)/C(=C\c3cccs3)NC2=S)c1 | -5.28% (inactive) | 
COc1ccc(NC(C)C(=O)N/N=C/c2ccc([N+](=O)[O-])s2)cc1 (configuration not stated) | -5.18% (inactive) | 

SMILES | inhibition | inhibition [1] [%]
Cc1ccc(/C=C2\C(=O)NC(=O)N2C)o1 | 23.3% (inactive) | 
COc1cccc(NCc2ccc([N+](=O)[O-])s2)c1 | -8.01% (inactive) | 
COc1ccc(N2C(=O)NC(=O)C2=O)cc1 | -2.2% (inactive) | 
CC1=CN2C(=N)/C(=C/c3ccc([N+](=O)[O-])o3)C(=O)N=C2S1 | -58.2% (inactive) | 
Cc1cc(C)cc(N=Cc2ccc([N+](=O)[O-])s2)c1 | 4.37% (inactive) | 
Cc1cc(-c2ccc(S(=O)(=O)NCc3ccc(F)cc3)cc2)on1 | -4.39% (inactive) | 
O=C(Cc1ccc(Br)cc1)N/N=C/c1cccnc1 | 1.95% (inactive) | 
CCOC(=O)Cc1csc(SC(C)C(=O)Nc2ccc(NC(C)=O)cc2)n1 (configuration not stated) | -3.63% (inactive) | 
Cc1ccc(/C=C/C2=NN(Cc3ccccc3Cl)C(=O)CC2)cc1 | -2.71% (inactive) | 
O=C(CCC1CCCC1)NCCS(=O)(=O)N1CCN(c2ccccc2)CC1 | -5.17% (inactive) | 
Cc1c(C(=O)OCC(=O)N2CC(=O)Nc3ccccc32)oc2ccc(Br)cc12 | -0.83% (inactive) | 
Cc1cccc(NC(=O)C(=O)NCC2CCCN2S(=O)(=O)c2cccs2)c1 (configuration not stated) | 6.86% (inactive) | 
Cc1onc(-c2ccccc2)c1C(=O)OCC(=O)c1ccc[nH]1 | -1.1% (inactive) | 
COC(=O)NC1CSCC1OC(=O)CN1C(=O)c2ccccc2C1=O (configuration not stated) | 1.83% (inactive) | 
NS(=O)(=O)c1ccc(NC(=O)COc2ccc(S(=O)(=O)N3CCCC3)cc2)cc1 | -0.81% (inactive) | 
O=C1N/C(=C/c2ccc(Br)s2)C(=O)N1c1ccccc1 | -5.43% (inactive) | 
O=C1NC(=O)N(c2ccccc2)C1=O | 0% (inactive) | 
Cc1ccc(-n2nnnc2CS(=O)(=O)c2ccccc2)c(C)c1 | -5.86% (inactive) | 
C=CCc1ccccc1OCC(=O)OCCNC(=O)c1cccnc1 | 3.9% (inactive) | 
Cc1ccc(NCc2ccccc2)cc1 | -5.19% (inactive) | 
CSc1ccc(CNc2ccc(C)cc2)cc1 | 2.76% (inactive) | 
COc1ccc(OC)c(N=c2oc3c(OC)cccc3cc2C(=O)NCc2ccco2)c1 | -9.6% (inactive) | -5.77
COc1ccccc1N=c1oc2c(OC)cccc2cc1C(=O)NCc1ccco1 | 12.3% (inactive) | 6.37
O=c1oc2ccccc2c(O)c1C=Nc1cccnc1 | -5.19% (inactive) | 

SMILES | inhibition | inhibition [1] [%]
COc1cccc(Nc2cc(N3CCOCC3)c3nonc3c2[N+](=O)[O-])c1 | 2.01% (inactive) | 
O=[N+]([O-])c1c(Nc2ccc(O)cc2)cc(N2CCOCC2)c2nonc12 | 9.17% (inactive) | 
Nc1cc(Nc2ccccc2)c2nonc2c1[N+](=O)[O-] | -1.31% (inactive) | 
CC(=O)Nc1ccc(Nc2cc(N3CCOCC3)c3nonc3c2[N+](=O)[O-])cc1 | -6.25% (inactive) | 
CN(C)c1cc(Nc2ccc(O)cc2)c([N+](=O)[O-])c2nonc12 | -10.7% (inactive) | 
CC(=O)Nc1ccc(Nc2cc(N(C)C)c3nonc3c2[N+](=O)[O-])cc1 | -5.29% (inactive) | 
CN(C)c1cc(Nc2cccc(O)c2)c([N+](=O)[O-])c2nonc12 | 6.85% (inactive) | 
O=[N+]([O-])c1ccc(Nc2ccccn2)c([N+](=O)[O-])c1 | -9.54% (inactive) | 
Cc1ccc(-c2cc(C(=O)N3CCOCC3)c3cc(C)ccc3n2)cc1 | -1.58% (inactive) | 
O=C1CS/C(=C\S(=O)(=O)c2ccc(Cl)cc2)N1 | -10.6% (inactive) | 
CCC(=O)N1c2ccccc2-c2nnc(SC)nc2OC1c1ccc(N(C)C)cc1 (configuration not stated) | -7.25% (inactive) | 
Cc1cnn(C(=O)c2cc(-c3ccccn3)nc3ccc(Cl)cc23)c1 | 8.88% (inactive) | 
CCOC(=O)NC1(C(F)(F)F)NC(=O)N(C2CCCCC2)C1=O (configuration not stated) | -2.12% (inactive) | 
COc1ccc(CCNC(=O)CSc2nc(=O)n3cc(C)ccc3n2)cc1OC | 3.6% (inactive) | 
CCCCn1c(SCC(=O)NNC(=O)c2ccccc2)n[nH]c1=O | 3.69% (inactive) | 
Cc1nnc(SCC(=O)Nc2nc3ccccc3s2)n(N)c1=O | -2.58% (inactive) | 
O=[N+]([O-])c1c(Nc2ccccc2O)cc(N2CCOCC2)c2nonc12 | 6.36% (inactive) | 
O=C(O)c1ccc(Nc2ccc3nonc3c2[N+](=O)[O-])cc1 | -2.31% (inactive) | 
O=C(O)c1ccc(Nc2ccc([N+](=O)[O-])c3nonc23)cc1 | -1.54% (inactive) | 
CCNc1cc(Nc2c(C)n(C)n(-c3ccccc3)c2=O)c([N+](=O)[O-])c2nonc12 | 6.99% (inactive) | 
Cc1c(Nc2cc(N3CCCCCC3)c3nonc3c2[N+](=O)[O-])c(=O)n(-c2ccccc2)n1C | -6.93% (inactive) | 
O=[N+]([O-])c1c(Nc2ccccc2O)ccc2nonc12 | 6.25% (inactive) | 
O=C(O)c1cccc(Nc2ccc([N+](=O)[O-])c3nonc23)c1 | 1.29% (inactive) | 
O=C(O)c1cccc(Nc2ccc3nonc3c2[N+](=O)[O-])c1 | 1.54% (inactive) | 

SMILES | inhibition | inhibition [1] [%]
O=C(COC(=O)/C=C/c1cccc(Br)c1)NCc1cccs1 | -4.41% (inactive) | 
COCCCNC(=O)Cn1cnc(C(=O)Nc2ccc(C)c(C)c2)n1 | -3.97% (inactive) | 0.615
COc1cccc(Nc2nc(N)nc(-c3oc4ccccc4c3C)n2)c1 | -4.01% (inactive) | 
Cc1ccc(NS(=O)(=O)c2ccc(OCC(=O)NCC3CCCO3)cc2)cc1 (configuration not stated) | 2.96% (inactive) | 
O=S(=O)(Nc1ccc2c(c1)nc1n2CCOC1)c1ccc(Cl)cc1 | -6.15% (inactive) | 
COc1cccc(/C=N/N2CCOCC2)c1O | -2.67% (inactive) | 
COc1ccc(O)c(/C=N/N2CCOCC2)c1 | -4.77% (inactive) | 
COc1ccc(C=C2NC(=O)NC2=O)cc1O | 5.71% (inactive) | 
COc1ccc(NC(=S)N(CCC(C)C)C(C)c2ccncc2)cc1 (configuration not stated) | 0.57% (inactive) | 
CCOC(=O)c1ccc(OCc2nc(-c3cccs3)no2)cc1 | -0.7% (inactive) | 
CN(C)S(=O)(=O)c1cccc(NC(=O)CO/N=C(\N)c2ccccc2)c1 | 2.16% (inactive) | 
CCN1C(=O)/C(=C\c2cn(-c3ccccc3)nc2-c2cccnc2)SC1=S | 2.99% (inactive) | 
COc1ccc(-c2nn(-c3ccccc3)cc2/C=C2/SC(=S)N(CCC(=O)O)C2=O)cc1 | 11.8% (inactive) | 
CN(C)S(=O)(=O)c1cccc(-c2nn(-c3ccccc3)cc2/C=C2\SC(=S)NC2=O)c1 | -16% (inactive) | 
CC1CCN(C2=NC(=O)/C(=C/c3cn(-c4ccccc4)nc3-c3cccc(S(=O)(=O)N(C)C)c3)S2)CC1 | -0.56% (inactive) | 
CCC(=O)Nc1ccc2c(c1)ncn2C | -8.57% (inactive) | 
CCC(=O)Nc1ccc2ccccc2c1 | -7.67% (inactive) | 
O=c1[nH]nc(-c2ccc(F)cc2)cc1Cc1ccccc1 | -7.66% (inactive) | 
N#C/C(=C\c1ccccc1OCc1ccc(C(=O)O)cc1)C(=O)Nc1ccc(O)cc1 | 27% (inactive) | 
COc1ccc(NC(=O)/C(C#N)=C\c2ccc(OCc3ccc(C(=O)O)cc3)c(OC)c2)cc1 | -8.98% (inactive) | 
O=C(NCCCN1CCOCC1)c1ccc(S(=O)(=O)Nc2ccccc2)cc1 | -4.34% (inactive) | 
Cc1ccc(NC(=O)Nc2cc(C)on2)cc1 | -0.74% (inactive) | 

From PubChem BioAssay AID588689 (Southern Research Specialized Biocontainment Screening …, 2011)
